Assay results published in PubChem BioAssay (EPA / NIEHS).
“And” between values parts separate entries of the source, which are not always exact repeats. Equal values may be shown once. The source holds several records for some structures; these can differ, active in one and inactive in another. The source made the active and inactive calls. Rule for the calls: active = hit-call score of the fitted dose curve at least 0.9, where 1 is the maximum; inactive = score below 0.9.

Legend:
[1] = read-out: Collagen IV, COL4A1 (gene 1282); assay: BSK_MyoF_CollagenIV: BioMAP Diversity Plus: MyoF Assay for Collagen IV Biomarker Activity (AID 2284247); conditions: primary human lung fibroblasts
Outline: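 ELISA read-out of Collagen IV in lung fibroblast cultures, 24 h post-dosing; gain of signal relative to DMSO vehicle baseline defines activity.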

[2] = read-out: Plasminogen activator inhibitor-1 (PAI1), SERPINE1 (gene 5054); assay: BSK_MyoF_PAI1: BioMAP Diversity Plus: MyoF Assay for Plasminogen activator inhibitor-1 (PAI1) Biomarker Activity (AID 2284256); conditions: primary human lung fibroblasts
Outline: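 In this multiplexed primary-cell system, fibroblasts from human lung received compound for 24 h before ELISA detection of PAI-1; overt toxicity was checked by SRB (0.1%, TCA-fixed, 560 nm) in parallel wells.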

[3] = read-out: Interleukin-8 (IL8), CXCL8 (gene 3576); assay: BSK_MyoF_IL8: BioMAP Diversity Plus: MyoF Assay for Interleukin-8 (IL8) Biomarker Activity (AID 2284261); conditions: primary human lung fibroblasts
Outline: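 DMSO-normalised, upward-fitted IL-8 ELISA signal; human lung fibroblasts, 24 h chemical treatment.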

Decorin, DCN (gene 1634) = assay: BSK_MyoF_Decorin: BioMAP Diversity Plus: MyoF Assay for Decorin Biomarker Activity (AID 2284265); conditions: primary human lung fibroblasts
Outline: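 In this multiplexed fibroblast system, secreted or surface decorin is detected by ELISA one day after dosing, with increases scored against the DMSO vehicle.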

[4] = read-out: Monokine induced gamma interferon (MIG), CXCL9 (gene 4283); assay: BSK_KF3CT_MIG: BioMAP Diversity Plus: KF3CT Assay for Monokine induced gamma interferon (MIG) Biomarker Activity (AID 2284248); conditions: primary human keratinocytes with fibroblasts
Outline: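 MIG in dosed human skin co-cultures was measured by ELISA at 24 h, relative to DMSO.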

[5] = read-out: Vascular cell adhesion molecule 1 (VCAM1), VCAM1 (gene 7412); assay: BSK_BF4T_VCAM1: BioMAP Diversity Plus: BF4T Assay for Vascular cell adhesion molecule 1 (VCAM1) Biomarker Activity (AID 2284249); conditions: primary human bronchial epithelial cells with fibroblasts
Outline: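 Cell-surface VCAM-1 quantified by ELISA after 24 h chemical exposure of human bronchial epithelial/dermal fibroblast co-cultures, with SRB staining in parallel wells for cytotoxicity; DMSO baseline, positive-direction fitting.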

[6] = read-out: Collagen I, COL1A1 (gene 1277); assay: BSK_hDFCGF_CollagenI: BioMAP Diversity Plus: hDFCGF Assay for Collagen I Biomarker Activity (AID 2284250); conditions: primary human foreskin fibroblasts
Outline: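 ELISA read-out of Collagen I in human dermal foreskin fibroblast cultures, 24 h after dosing. Gain of signal versus DMSO vehicle defines activity.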

[7] = read-out: Interferon-inducible T-cell alpha chemoattractant (ITAC), CXCL11 (gene 6373); assay: BSK_hDFCGF_ITAC: BioMAP Diversity Plus: hDFCGF Assay for Interferon-inducible T-cell alpha chemoattractant (ITAC) Biomarker Activity (AID 2284251); conditions: primary human foreskin fibroblasts
Outline: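 Chemical dosing of primary human foreskin fibroblast cultures preceded ELISA measurement of I-TAC at 24 h. Response was analysed in the positive direction using DMSO as baseline, while parallel SRB staining measured cytotoxicity.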

[8] = read-out: Plasminogen activator inhibitor-1 (PAI1), SERPINE1 (gene 5054); assay: BSK_KF3CT_PAI1: BioMAP Diversity Plus: KF3CT Assay for Plasminogen activator inhibitor-1 (PAI1) Biomarker Activity (AID 2284252); conditions: primary human keratinocytes with fibroblasts
Outline: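 Keratinocyte + dermal fibroblast co-culture (human primary); 24 h post-dose; PAI-1 by ELISA; gain-of-signal fit vs DMSO control.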

[9] = read-out: Monocyte Chemoattractant Protein-1 (MCP1), CCL2 (gene 6347); assay: BSK_IMphg_MCP1: BioMAP Diversity Plus: IMphg Assay for Monocyte Chemoattractant Protein-1 (MCP1) Biomarker Activity (AID 2284253); conditions: primary human endothelial cells with macrophages
Outline: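 ELISA readout of MCP-1 at 24 hours in IMphg co-cultures of venular endothelial cells and macrophages, normalised to DMSO; parallel cultures stained with sulforhodamine B for overt cytotoxicity.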

[10] = read-out: Interleukin-8 (IL8), CXCL8 (gene 3576); assay: BSK_KF3CT_IL8: BioMAP Diversity Plus: KF3CT Assay for Interleukin-8 (IL8) Biomarker Activity (AID 2284254); conditions: primary human keratinocytes with fibroblasts
Outline: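 Using parallel SRB-stained cultures to flag overt toxicity, the study quantified IL-8 by ELISA in human keratinocyte–foreskin fibroblast co-cultures 24 h after dosing, with DMSO as negative control and baseline.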

[11] = read-out: Macrophage Inflammatory Protein-1 Alpha (MIP1a), CCL3 (gene 6348); assay: BSK_IMphg_MIP1a: BioMAP Diversity Plus: IMphg Assay for Macrophage Inflammatory Protein-1 Alpha (MIP1a) Biomarker Activity (AID 2284255); conditions: primary human endothelial cells with macrophages
Outline: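 MIP-1a protein levels were quantified by ELISA after 24 h treatment of human endothelial cell–macrophage co-cultures, compared with DMSO. Parallel cultures were fixed with TCA and stained with 0.1% SRB to gauge overt cytotoxicity.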

CD69, CD69 (gene 969) = assay: BSK_IMphg_CD69: BioMAP Diversity Plus: IMphg Assay for CD69 Biomarker Activity (AID 2284257); conditions: primary human endothelial cells with macrophages
Outline: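 Readout is ELISA for CD69 in primary human venular endothelial cell/macrophage co-culture, taken at 24 h post-dosing. SRB staining of parallel cultures gauged overt cytotoxicity; signal increase versus DMSO defined activity.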

[12] = read-out: Eotaxin 3, CCL26 (gene 10344); assay: BSK_BF4T_Eotaxin3: BioMAP Diversity Plus: BF4T Assay for Eotaxin 3 Biomarker Activity (AID 2284258); conditions: primary human bronchial epithelial cells with fibroblasts
Outline: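 ELISA measurement of Eotaxin-3 after 24 h chemical exposure in a bronchial epithelial/dermal fibroblast co-culture, with DMSO as baseline. Parallel SRB staining (0.1% SRB after 10% TCA fixation, 560 nm) flagged overt cytotoxicity.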

[13] = read-out: Monocyte Chemoattractant Protein-1 (MCP1), CCL2 (gene 6347); assay: BSK_BF4T_MCP1: BioMAP Diversity Plus: BF4T Assay for Monocyte Chemoattractant Protein-1 (MCP1) Biomarker Activity (AID 2284259); conditions: primary human bronchial epithelial cells with fibroblasts
Outline: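 MCP-1 ELISA readout taken 24 h after dosing in the BF4T system (bronchial epithelial cells plus dermal fibroblasts). Parallel SRB total-protein staining flagged cytotoxicity; DMSO served as baseline, positive fitting direction.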

[14] = read-out: Intercellular Adhesion Molecule 1 (ICAM1), ICAM1 (gene 3383); assay: BSK_BF4T_ICAM1: BioMAP Diversity Plus: BF4T Assay for Intercellular Adhesion Molecule 1 (ICAM1) Biomarker Activity (AID 2284260); conditions: primary human bronchial epithelial cells with fibroblasts
Outline: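 ICAM-1 levels measured by ELISA after 24 h chemical treatment of bronchial epithelial cell/dermal fibroblast co-cultures, read against DMSO baseline. Overt cytotoxicity checked in parallel cultures by sulforhodamine B staining.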

CD90, THY1 (gene 7070) = assay: BSK_BF4T_CD90: BioMAP Diversity Plus: BF4T Assay for CD90 Biomarker Activity (AID 2284262); conditions: primary human bronchial epithelial cells with fibroblasts
Outline: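 CD90 levels by ELISA after 24 h treatment of human bronchial epithelial cell/dermal fibroblast cultures, analysed versus DMSO. Overt cytotoxicity checked in parallel cultures by sulforhodamine B staining.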

[15] = read-out: Interleukin-8 (IL8), CXCL8 (gene 3576); assay: BSK_BF4T_IL8: BioMAP Diversity Plus: BF4T Assay for Interleukin-8 (IL8) Biomarker Activity (AID 2284263); conditions: primary human bronchial epithelial cells with fibroblasts
Outline: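 Human bronchial epithelial cells with dermal fibroblasts co-culture; IL-8 measured by ELISA 24 hours after dosing, fitted vs DMSO. Cytotoxicity tracked in parallel cultures by SRB total-protein staining.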

[16] = read-out: Interleukin-1 alpha (IL1a), IL1A (gene 3552); assay: BSK_BF4T_IL1a: BioMAP Diversity Plus: BF4T Assay for Interleukin-1 alpha (IL1a) Biomarker Activity (AID 2284264); conditions: primary human bronchial epithelial cells with fibroblasts
Outline: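 ELISA read-out of IL-1α from bronchial epithelial cell/dermal fibroblast co-cultures 24 h after compound addition. Increases scored against DMSO negative control. Cytotoxicity monitored by sulforhodamine B staining of parallel cultures.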

KRT18 (gene 3875) = assay: BSK_BF4T_Keratin818: BioMAP Diversity Plus: BF4T Assay for Keratin 818 Biomarker Activity (AID 2284266); conditions: primary human bronchial epithelial cells with fibroblasts
Outline: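 Keratin 8/18 levels quantified by ELISA after 24 h chemical treatment of bronchial epithelial cell/dermal fibroblast co-cultures, fitted in positive direction relative to DMSO. Parallel SRB staining tracks overt cytotoxicity.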

Measured: AC50

Nc1ccc(N)c([N+](=O)[O-])c1
inactive: [1] | [2] | [3] | Decorin, DCN (gene 1634)

C=C(F)C(=O)OC(C(F)(F)F)C(F)(F)F
active: [13] 47.3 µM
inactive: [1] | [4] | [5] | [6] | [7] | [8] | [9] | [10] | [11] | [2] | CD69, CD69 (gene 969) | [12] | [13] | [14] | [3] | CD90, THY1 (gene 7070) | [15] | [16] | Decorin, DCN (gene 1634) | KRT18 (gene 3875)

O=S1(=O)CC(Cl)(Cl)C(Cl)(Cl)C1
inactive: [3] | Decorin, DCN (gene 1634)
active: [1] 1.85 µM | [2] 2.62 µM

C=C1CC/C=C(\C)CC[C@@H]2[C@@H]1CC2(C)C
active: [1] 23.8 µM | [2] 20 µM | Decorin, DCN (gene 1634) 31 µM
inactive: [3]

CCn1cc(C(=O)O)c(=O)c2ccc(C)nc21
inactive: [4] | [6] | [7] | [8] | [10]

CCOC(=O)C=Cc1ccccc1
inactive: [1] | [2] | [3] | Decorin, DCN (gene 1634)

CC1=CC(C)C(C=O)C(C)C1 (stereo unspecified) (tested in a mixture with another compound)
inactive: [1] | [2] | [3] | Decorin, DCN (gene 1634)

CCCCCCCCCC(=O)OCC
inactive: [1] | [2] | [3] | Decorin, DCN (gene 1634)

CC(=O)OC(C)(C)C1CC=C(C)CC1 (stereo unspecified)
inactive: [1] | [2] | [3] | Decorin, DCN (gene 1634)

O=C(O)C(F)(F)C(F)(F)C(F)(F)C(F)(F)C(F)(F)C(F)(F)C(F)(F)C(F)F
active: [5] 2.3 µM | [7] 12.9 µM | CD69, CD69 (gene 969) 0.257 µM | [12] 4.86 µM and 2.55 µM | [13] 2.81 µM and 1.53 µM | [14] 2.59 µM and 3.49 µM | Decorin, DCN (gene 1634) 22.5 µM
inactive: [1] | [4] | [5] | [6] | [7] | [8] | [9] | [10] | [11] | [2] | CD69, CD69 (gene 969) | [3] | CD90, THY1 (gene 7070) | [15] | [16] | Decorin, DCN (gene 1634) | KRT18 (gene 3875)

c1ccc(Sc2ccccc2)cc1
inactive: [2]
active: [1] 32.6 µM | [3] 30.6 µM | Decorin, DCN (gene 1634) 36.5 µM

CC(C)CCCC(C)(C)O
inactive: [4] | [6] | [7] | [8] | [10]

CCOC(=O)CCCCCCCCC(=O)OCC
inactive: [1] | [2] | [3] | Decorin, DCN (gene 1634)

CCCCCCCCCCCCS
inactive: [1] | [3]
active: [2] 20 µM | Decorin, DCN (gene 1634) 3.97 µM

NC(=O)c1c(Cl)cccc1Cl
inactive: [1] | [3] | Decorin, DCN (gene 1634)
active: [2] 4.48 µM

C=C(C)C(=O)OCCC(F)(F)C(F)(F)C(F)(F)C(F)(F)C(F)(F)C(F)(F)C(F)(F)C(F)(F)F
inactive: all assays above

O=C1OC2(c3ccc(O)cc3Oc3cc(O)ccc32)c2ccccc21
inactive: [1] | [2] | [3] | Decorin, DCN (gene 1634)

c1ccc2c(c1)-c1ccc3ccc4cccc5cc-2c1c3c45
inactive: [3] | Decorin, DCN (gene 1634)
active: [1] 0.0918 µM | [2] 1.24 µM

OCCN1CCOCC1
inactive: [1] | [2] | [3] | Decorin, DCN (gene 1634)
